Shiga toxin inh – inhibitors of Shiga toxin in Vero cells; Vero cells, Shiga toxin protein synthesis inhibition reporter; inhibition, % at 38.7 µM; 290,000 tested, 9.2% active; AID 2315; in the data active means inhibition mostly above about 28%, no sharp cut-off; inactive means mostly below about 43%; further: 0% is about no effect
Pf growth 96h – P. falciparum growth inhibition at 96 hour, primary screen for plastid delayed-death inhibitors; Potency, µM (top dose mostly 28.7 µM), for the others: at the highest dose activity change, negative = inhibition, actives largely listed as inhibitors; AID 504834; P. falciparum luciferase reporter growth, 96 h; 320,000 tested, 6.9% active; further: potency means the concentration at half of the fitted maximal effect; on the % scale 0 is the no-effect control and ±100 the full control effect
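P. falciparum expressing integrated firefly luciferase, in erythrocytes at 2% hematocrit, 0.05% parasitemia, incubated with compounds 96 h at 37 C, 5% CO2. Growth inhibition read as loss of luminescence; two-generation exposure targets delayed-death apicoplast inhibitors.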
Pf growth 48h – inhibits P. falciparum growth in the first generation, 48 h. P. falciparum luciferase growth in erythrocytes, 48 h. Potency, µM (titrated, usually from 28.7 µM), inactives show at the highest dose activity change, negative = inhibition, usual class: inhibitors. 310,000 tested, 5.9% active. AID 504832; further: potency means the concentration at half of the fitted maximal effect; on the % scale 0 is the no-effect control and ±100 the full control effect
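Firefly luciferase activity from engineered P. falciparum reports growth; inhibitors lower the luminescent signal. Cultures contained 2% hematocrit erythrocytes at 0.1% final parasitemia.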
AMA1 RON2 block – disrupts binding of P. falciparum AMA1 to RON2; AID 720542; AlphaScreen AMA1-biotinylated RON2 peptide binding; 360,000 tested, 0.2% active; Potency, µM (doses to about 58.2 µM), for the others: at the top dose activity change, negative = inhibition, usual class: inhibitors;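 further: potency means the concentration at half of the fitted maximal effect; 0% = vehicle wells and -100% = peptide control; nearly all actives have a fitted effect of over 45% in size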
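AMA1 (3D7) with his tag at 25 nM final met compounds first, then biotinylated RON2 peptide at 25 nM; detection used donor plus acceptor beads, 10 µg/mL apiece, read by AlphaScreen after 30 min at room temperature.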
Cycloheximide cs – counter-screen for Shiga toxin inhibitors: cycloheximide protein synthesis inhibition | cell reporter, cycloheximide protein synthesis inhibition counterscreen | max response, % | 300,000 tested, 12% active; in the data active means max response mostly above about 13%, no sharp cut-off; inactive means mostly below about 14%; further: read at 38.3 µM for the half of the compounds with a filed dose; 0% is about no effect
SARS PLpro yeast – blocks SARS-CoV papain-like protease in a yeast assay; S. cerevisiae expressing SARS-CoV PLpro, growth rescue; Potency, µM (top dose mostly 32.9 µM), inactives show top-dose activity, positive = growth rescue, most hits filed as activators; 330,000 tested, 0.19% active; calls by dose curve; further: potency means the concentration at half of the fitted maximal effect; 0% is about no effect; nearly all actives have a fitted effect of over 55% in size
* hit, by the source's call. Sampled rows, rich in hits. Any-hit rate of the full collection: about 19%. Unless noted, the call rests on the fitted dose curve; in most records, active means well fitted curve in the direction sought with a large enough effect; inconclusive means small, poorly fitted or top-dose-only effect, or another doubt; inactive means no such curve, though single readings can be large; an effect the other way counts as inactive or inconclusive.

Results for O=S(=O)(NCCN1CCOCC1)c1cc(Cl)ccc1Cl ?
Shiga toxin inh: 0.2; Pf growth 96h: 6.57µM*; Pf growth 48h: 1.6%; AMA1 RON2 block: 5.4%; Cycloheximide cs: -0.9; SARS PLpro yeast: 11.0%

Results for Cc1ccc(NC(=O)[C@@H]2CCCN2C(=O)c2cccs2)cc1S(=O)(=O)N1CCCCC1 ?
Pf growth 96h: inconclusive; Pf growth 48h: inconclusive; AMA1 RON2 block: -2.7%; SARS PLpro yeast: -1.5%

What do the screens show for `CN(C)S(=O)(=O)c1cccc(COc2ccccc2C(=O)Nc2ccccc2)c1`?
Shiga toxin inh: 13.3; Pf growth 96h: 9.28µM*; Pf growth 48h: 10.4µM*; AMA1 RON2 block: 0.7%; Cycloheximide cs: 9.4; SARS PLpro yeast: -6.3%

How did C=CCNC(=O)c1ccc(N(CC=C)S(C)(=O)=O)cc1 do in these assays?
Shiga toxin inh: 0.5; Pf growth 96h: -14.5%; Pf growth 48h: -9.9%; AMA1 RON2 block: 8.7%; Cycloheximide cs: -1.3; SARS PLpro yeast: -9.2%

Results for Cc1nc(NC(=O)c2ccccc2)sc1-c1csc(Nc2ccc(C(=O)O)cc2)n1 ?
Shiga toxin inh: 2.1; Pf growth 96h: 2.94µM*; Pf growth 48h: 56.8%; AMA1 RON2 block: 1.0%; Cycloheximide cs: 10.1*; SARS PLpro yeast: -3.6%

Results for C1CCc2c(nnc3c2-c2nonc2CC3)C1 ?
Shiga toxin inh: 20.5; Pf growth 96h: 2.08µM*; Pf growth 48h: 9.2%; AMA1 RON2 block: 7.5%; Cycloheximide cs: -1.2; SARS PLpro yeast: 2.0%

What do the screens show for `CC(OC(=O)Nc1cccc(Cl)c1)C(=O)OC1CCCCC1` (stereo not drawn)?
AMA1 RON2 block: 30.8%

Results for CC(C)CC(=O)Nc1nnc(S(=O)(=O)N2CCc3ccccc32)s1 ?
Shiga toxin inh: -2.4; Pf growth 96h: 1.1%; Pf growth 48h: 19.5%; AMA1 RON2 block: 1.4%; Cycloheximide cs: 1.8; SARS PLpro yeast: 1.1%

What do the screens show for `O=C(/C=C/c1ccco1)OCC(=O)N1CCCCC1`?
AMA1 RON2 block: -17.2%; SARS PLpro yeast: -6.3%

Results for O=C1NC(=O)N(c2ccc3c(c2)OCO3)C(=O)/C1=C/c1ccsc1 ?
Shiga toxin inh: -8.8; Pf growth 96h: 1.5%; Pf growth 48h: 8.8%; AMA1 RON2 block: 15.5%; Cycloheximide cs: 9.1; SARS PLpro yeast: -0.6%

What do the screens show for `COc1ccc(C(=O)O/N=C(\N)c2ccccn2)c(OC)c1`?
Shiga toxin inh: 33.9; Pf growth 96h: -28.2%; Pf growth 48h: -12.3%; AMA1 RON2 block: 39.2%; Cycloheximide cs: 29.2*; SARS PLpro yeast: -1.2%

What do the screens show for `CCCCCn1c(Sc2ccccc2)nc2c1c(=O)[nH]c(=O)n2C`?
Shiga toxin inh: -2.9; Pf growth 96h: 0.5%; Pf growth 48h: -5.9%; AMA1 RON2 block: 4.8%; Cycloheximide cs: 1.2; SARS PLpro yeast: 0.7%

How did CCCn1c(SCC(=O)Nc2cccc(S(=O)(=O)NC3=NCCCCC3)c2)nc2ccccc2c1=O do in these assays?
Shiga toxin inh: -10.5; Pf growth 96h: 6.57µM*; Pf growth 48h: 8.28µM*; AMA1 RON2 block: 15.2%; Cycloheximide cs: -5.2; SARS PLpro yeast: 4.5%

What do the screens show for `Cc1ccc2[nH]c(=O)c(CN(Cc3nnnn3Cc3ccccc3)C3CCCC3)cc2c1`?
Shiga toxin inh: -1.6; Pf growth 96h: -19.6%; Pf growth 48h: 13.1µM*; AMA1 RON2 block: -2.5%; Cycloheximide cs: -0.9; SARS PLpro yeast: -0.8%

Results for O=C(CCn1c(=S)oc2ccccc21)Nc1cccc(F)c1 ?
Shiga toxin inh: 14.9; Pf growth 96h: -10.7%; Pf growth 48h: -27.9%; AMA1 RON2 block: 10.3%; Cycloheximide cs: 5.5; SARS PLpro yeast: 0.6%

How did COc1ccc(-c2cn3cc(C)ccc3n2)cc1OC do in these assays?
Shiga toxin inh: 55.5*; Pf growth 96h: 128.8%; Pf growth 48h: 63.6%; AMA1 RON2 block: -13.1%; Cycloheximide cs: 32.5*; SARS PLpro yeast: -10.0%

What do the screens show for `CC(C)Cc1nc(N2CCN(C(=O)c3ccccc3)CC2)c(C#N)c2c1CCC2`?
Shiga toxin inh: -15.9; Pf growth 96h: inconclusive; Pf growth 48h: inconclusive; AMA1 RON2 block: 3.7%; Cycloheximide cs: 14.4; SARS PLpro yeast: 3.8%

Results for Cc1cccc2cc(CN(CC(C)C)S(=O)(=O)c3ccccc3)c(=O)[nH]c12 ?
Shiga toxin inh: -5.9; Pf growth 96h: 13.1µM*; Pf growth 48h: inconclusive; AMA1 RON2 block: 4.1%; Cycloheximide cs: -11.6; SARS PLpro yeast: -0.6%

How did CCCCNC(=O)C(=O)NC(C)CCc1ccccc1 (stereo not drawn) do in these assays?
Shiga toxin inh: 16.1; Pf growth 96h: 41.1%; Pf growth 48h: 29.6%; AMA1 RON2 block: -14.6%; Cycloheximide cs: -1.8; SARS PLpro yeast: 7.7%

How did Brc1cccc(Cn2c(-c3cncs3)nc3ccccc32)c1 do in these assays?
Shiga toxin inh: 32.0*; Pf growth 96h: 8.28µM*; Pf growth 48h: 10.4µM*; AMA1 RON2 block: -10.9%; Cycloheximide cs: 12.4; SARS PLpro yeast: 4.1%

How did CSc1ccc(CN2CCC(C(=O)NCc3ccc(C)cc3)CC2)cc1 do in these assays?
Shiga toxin inh: -8.2; Pf growth 96h: inactive; Pf growth 48h: -0.6%; AMA1 RON2 block: inconclusive; Cycloheximide cs: 0.3; SARS PLpro yeast: 0.4%

Results for O=[N+]([O-])c1ccc(Sc2ncc3ccccn23)nc1 ?
Shiga toxin inh: 17.4; Pf growth 96h: 9.28µM*; Pf growth 48h: inconclusive; AMA1 RON2 block: -0.7%; Cycloheximide cs: -3.2; SARS PLpro yeast: -1.5%

How did C=CCN(c1cccc(C(F)(F)F)c1)S(=O)(=O)c1cccc(C(=O)OCC(=O)NC)c1 do in these assays?
Shiga toxin inh: -0.8; Pf growth 96h: 11.7µM*; Pf growth 48h: inconclusive; AMA1 RON2 block: 10.4%; Cycloheximide cs: -4.3; SARS PLpro yeast: -4.6%

What do the screens show for `Cc1ccc(NC(=O)CSc2nnc(CNC(=O)c3ccco3)n2C)cc1C`?
Pf growth 96h: 13.1µM*; Pf growth 48h: -7.5%; AMA1 RON2 block: 5.1%; SARS PLpro yeast: 2.0%

Results for COC(=O)C[C@@H]1C[C@H]2c3cc(NS(C)(=O)=O)ccc3O[C@H]2[C@H](CO)O1 ?
AMA1 RON2 block: 15.8%

How did Cc1cccc(N/N=C/c2ccncc2)c1 do in these assays?
Shiga toxin inh: 45.0*; Pf growth 96h: inconclusive; Pf growth 48h: inconclusive; AMA1 RON2 block: -1.2%; Cycloheximide cs: 34.0*; SARS PLpro yeast: -5.6%

Assay outcomes (PubChem)
